Screening data as filed in PubChem BioAssay.
Cycloheximide cs: counter-screen hit for Shiga toxin inhibitors, cycloheximide. cell reporter, cycloheximide protein synthesis inhibition counterscreen. AID 2314. max response, %. actives 12% (n = 300,000); in the data active means max response mostly above about 13%, no sharp cut-off; inactive means mostly below about 14%; further: read at 38.3 µM for the half of the compounds with a filed dose; 0% is about no effect
Shiga inhibitor: Shiga toxin inhibition. inhibition, % at 38.7 µM. actives 9.2% (n = 290,000). Vero cells, Shiga toxin protein synthesis inhibition reporter; in the data active means inhibition mostly above about 28%, no sharp cut-off; inactive means mostly below about 43%; further: 0% is about no effect
Marburg entry inh: inhibitors of Marburg virus binding or cell entry; Potency, µM (top dose mostly 37.8 µM), without a hit: at the top dose activity change, negative = inhibition, most hits filed as inhibitors; AID 540276; actives 1.8% (n = 300,000); Marburg virus pseudotyped entry inhibition, cell reporter; calls by dose curve; tested in HEK293 cells; further: potency means the concentration at half of the fitted maximal effect; on the % scale 0 is the no-effect control and ±100 the full control effect
FMDV inh: blocks foot and mouth disease virus; FMDV antiviral cell-based qHTS; Potency, µM (titrated, usually from 57.9 µM), for inactives: at the highest dose activity change, negative = inhibition, usual class: inhibitors; actives 1.2% (n = 410,000); calls by dose curve; tested in HEK293T cells; further: read-out not given here; potency means the concentration at half of the fitted maximal effect; on the % scale 0 is the no-effect control and ±100 the full control effect; nearly all actives have a fitted effect of over 45% in size
HCV inh: inhibitors of hepatitis C virus infection; Potency, µM (series often up to 41.8 µM), without a hit: top-dose activity change, negative = inhibition, actives largely listed as inhibitors; AID 651820; actives 3.4% (n = 340,000); Huh7.5.1 HCVcc-Cre infection, luciferase reporter, 44 h; active means well fitted inhibition curve with a large enough effect; inconclusive means small, poorly fitted or top-dose-only effect, or another doubt; inactive means no such curve, though single readings can be large or run the other way; further: potency means the concentration at half of the fitted maximal effect; on the % scale 0 is the no-effect control and ±100 the full control effect
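HCVcc-Cre virus at an moi near 0.5 was added right after compound to cells cultured 4 h from seeding (1,000 cells/well). Luciferase activity was determined 44 h later, 15 min after substrate addition at RT.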
LASV entry inh: blocks Lassa virus binding to or entry into cells | actives 1.2% (n = 300,000) | Lassa virus pseudotype entry inhibition, cell reporter | AID 540256 | Potency, µM (series often up to 37.9 µM), for the others: top-dose activity change, negative = inhibition, hits mostly inhibitors; calls by dose curve; tested in HEK293 cells; further: potency means the concentration at half of the fitted maximal effect; on the % scale 0 is the no-effect control and ±100 the full control effect; nearly all actives have a fitted effect of over 50% in size
* = called active by the depositor; ? = inconclusive; / = no result shown; [ ] = remark or other dose. Shown are actives, neighbours in structure and some others; about 13% of the full set was active somewhere.

SMILES	Cycloheximide cs	Shiga inhibitor	Marburg entry inh	FMDV inh	HCV inh	LASV entry inh
COc1ccc2nc(NC(=O)CSc3nc(C)cc(C)n3)sc2c1	-4	-14	?	?	-25%	?
N/C(=N\OC(=O)c1ccc2c(c1)OCO2)c1ccc(Cl)cc1	62*	91*	-24%	/	?	-30%
CN1/C(=C/C(=O)c2ccc(Cl)cc2)Sc2cc3c(cc21)OCO3	41*	68*	?	36%	7%	16%
CCC(C)NC(=O)c1cc(-c2ccccc2O)on1 (centres undefined)	52*	84*	/	106%	6%	/
CN(c1cc2c(c3c1ccn3C)C1CCC2O1)C(C)(C)C (centres undefined)	/	/	/	/	/	3.5µM*
CCN(CC)CCNC(=O)CCc1nnc2ccc(N3CCC(C)CC3)nn12	-1	3	/	6%	12%	/
COc1ccc(-c2noc(-c3ccccc3F)n2)cc1	51*	91*	/	0%	-6%	/
COc1ccccc1NC(=O)Cn1nnc(-c2ccccc2NC(=O)c2ccco2)n1	-3	-13	-28%	?	?	?
N=c1c(C(=O)NC2CCCC2)cc2c(=O)n3ccccc3nc2n1CC1CCCO1 (centres undefined)	-5	-11	?	-9%	-15%	11%[46.1 µM]
O=C(/C=C\c1ccco1)Nc1ccc(N2CCN(C(=O)c3ccccc3)CC2)cc1	-3	5	?	-28%	2%	-10%
Cc1ccc2nc(-c3ccc(NC(=O)C(F)(F)F)cc3)sc2c1	/	/	?	-3%	/	30%[46.1 µM]
Cc1cccc(-c2noc(Cc3ccccc3)n2)c1	56*	100*	21%	/	-13%	8%
CCCn1nc(C(=O)NNC(=O)c2ccc(C)c(C)c2)c2ccccc2c1=O	/	/	-11%	-11%	13%	12%
C=CCC[C@@H](Cc1ccc(F)cc1)C(=O)OC[C@@H](NC(=O)[C@@H](CC=C)CC(=O)N[C@@H](CO)Cc1ccccc1)C(C)(C)C	/	/	/	?	5%	/
COc1ccc(C(C)=O)cc1CN1C(=O)NC2(CCCCC2)C1=O	-1	-16	10%	5%	7%	-1%
CCC1C/C(=C/c2ccco2)C(=O)/C(=C/c2ccco2)C1 (centres undefined)	16	-1	-40%	/	?	-27%
COc1ccc(Cl)cc1NC(=O)CSc1nc2c([nH]c3ccccc32)c(=O)n1-c1ccccc1	/	/	/	-25%	/	?
CCC(CC)C(=O)Nc1cccc(C(=O)Nc2ccc(S(=O)(=O)Nc3ccc(C)cc3)cc2)c1	-4	-5	?	?	16µM*	?
CCn1ncc(-c2csc(N)n2)c1C	26*	31	23%[46.1 µM]	0%	-10%	-8%
Cc1ccc(S(=O)(=O)c2ncccc2N)cc1	-5	-4	/	-11%	6%	/
O=C(NC(Cc1c[nH]c2ccccc12)C(=O)O)/C(=C/c1ccc(F)cc1)NC(=O)c1ccccc1 (centres undefined)	-2	-6	/	-3%	10%	/
Cc1nn(C)c(C)c1/C=C/C(=O)c1cccs1	/	/	5%	13%	?	0%
COc1cccc(C(=O)CC(=O)C(=O)Nc2ccc(C)cc2Cl)c1	12*	38*	-29%[46.1 µM]	-18%	12%	29%[46.1 µM]
CC(C)C1Cc2[nH][nH]c(=O)c2C(C2CC2)O1 (centres undefined)	/	/	/	-14%	/	/
Nc1cnnc(N/N=C\c2ccccc2)c1Cl	/	/	?	31%	0%	-7%[46.1 µM]
SMILES	Cycloheximide cs	Shiga inhibitor	Marburg entry inh	FMDV inh	HCV inh	LASV entry inh
O=C(c1ccccc1)N1CCCC(c2ccc(Cl)cc2)=N1	-2	15	-26%	/	?	?
C=CCNC(=O)CCc1nnc(C2(c3ccc(Cl)cc3)CCC2)o1	55*	85*	/	48%	19%	/
CN(Cc1ccccc1)c1nc(N)nc(Cl)c1C=O	-9	20	?	?	4µM*	-2%
CCOC(=O)C1=C(CSc2nc3c(cc2C#N)CN(C)CC3)OC(N)=C(C#N)C1c1ccc(F)cc1 (centres undefined)	-2	14	?	0%	10µM*	13%
CCOC(=O)[C@]12Cc3cc(C)ccc3[C@H]1N(C(C)C)C(=O)c1ccccc12	/	/	/	10µM*	/	/
O=C(CSc1ccc(-c2ccccc2)nn1)c1cccs1	28*	55	?	49%	?	18%
COc1ccc(OC)c(CCNC(=O)Cc2ccc(NC(=O)C3=C(C)OCCS3)cc2)c1	/	/	/	17%	/	/
CSc1nc2sc(-c3ccccc3)cc2c(=O)n1N	22*	48	-15%	-6%	-4%	?
CC(=O)c1cccc(NC(=O)c2ccc(CN3CCc4ccccc4C3)cc2)c1	13*	29	/	?	11µM*	/
CC(=O)c1cccc(NC(=O)c2nc(-c3ccccc3)n(-c3cccc(Cl)c3)n2)c1	/	/	?	-28%	/	-5%[46.1 µM]
COc1nc(Nc2ccc(C(C)C)cc2)nc(OC)n1	41*	48*	-10%	9%	?	?
Cc1cc(C)nc(/N=C(\N)Nc2ccc(-c3ccccc3)cc2)n1	8	-21	?	?	11µM*	?
CCC(C)N(C(=O)COC(=O)c1[nH]c(C)c(C(C)=O)c1C)C1CCS(=O)(=O)C1 (centres undefined)	-5	-22	26%	-14%	-11%	-18%
Cn1cccc1/C=C1/SC(=O)N(CC(=O)N2CCCC2)C1=O	3	-7	-4%[46.1 µM]	-6%	-11%	/
O=C(Nc1ccc([N+](=O)[O-])cn1)c1ccc(Br)o1	18*	70	?	11%	7%	0%
CC(C)(C)c1ccc(C(=O)NC(=S)Nc2sc3c(c2C#N)CCC3)cc1	12*	18*	?	-25%	?	?
NC(=S)N/N=C\c1ccc(-c2cccc(Cl)c2Cl)o1	24	29	?	4%	-6%	11%
CCOCCCNc1ccc(-c2ccccc2)nn1	27*	109*	-6%	47%	13%	?
Cc1cc(Br)ccc1OCC(=O)NC1CCCC1	35*	52*	/	-8%	?	/
C=CCOC(=O)c1[nH]c2c(c1C)C(=O)CC(c1cc(OC)c(OC)c(OC)c1)C2 (centres undefined)	-1	-9	?	11µM*	?	?
CC(=O)N1c2ccc(S(=O)(=O)N3CCCCCC3)cc2CC1C(=O)NCc1cccc(F)c1 (centres undefined)	/	/	/	-6%	/	-25%[46.1 µM]
Cc1cc(C(=O)COc2ncnc3sccc23)c(C)n1C1CC1	49*	92*	7%	/	-14%	1%
CC(C)(C)C(=O)CSc1ncnc2c1cnn2-c1ccccc1	43*	62*	?	-11%	-21%	?
COc1cccc(NC(=S)NCCc2ccccn2)c1	27*	39*	/	67%	-4%	/
CCC(CC)C(=O)Nc1cccc(C(=O)Nc2ccc(S(N)(=O)=O)cc2)c1	-4	-6	6%[46.1 µM]	-10%	-24%	-25%[46.1 µM]
